In PubChem BioAssay (Tox21):
Results filed as inconclusive are left out. Where a call stands in place of a potency, no number is given. Activity calls are given as the source filed them. Calls follow the shape of the dose curve; as a rule, active = well fitted cell-killing curve with a large enough effect in the repeat runs (not every such curve was filed as active); inconclusive = weak or mixed curves, or effect the other way; inactive = no such curve, though single readings can be large or run the other way.

Assay: qHTS assay to identify small molecule antagonists of the estrogen related receptor signaling pathway with the pleiotropic PPARgamma coactivator (PGC) from Tox21 10K library - cell viability counter screen (AID 1224840); also: nearly all actives have a fitted effect of over 40% in size
Details: PGC/ERR reporter cells viability, CellTiter-Fluor, 17.5 h; series mostly up to 92.4 µM
Excerpt: National Center for Advancing Translational Sciences [NCATS]
NIH Chemical Genomics Center [NCGC]
U.S. Environmental Protection Agency [EPA]
National Institutes of Environmental Health Sciences [NIEHS]
National Toxicology Program [NTP]
U.S. Food and Drug Administration [FDA]
Estrogen related receptors (ERRs), the first orphan nuclear receptors discovered, play an important role in the control of cellular energy metabolism. ERRs are required for high-energy production in response to the environmental challenges. The pleiotropic PPARgamma coactivator (PGC) is a major partner of ERR and a key regulator in energy homeostasis. Together they have been implicated in the etiology of metabolic disorders such as Type 2 diabetes and metabolic syndrome. ERR-alpha was also identified as an adverse marker for breast cancer progression; ERR-alpha-positive tumors have a poor prognosis. To screen and to identify environmental compounds that perturb the ERR and PGC/ERR signaling pathways could provide valuable information for potential therapeutic or preventive measures in the treatment of metabolic disease. To differentiate true PGC/ERR antagonists or agonist from cytotoxic substances, the assay is multiplexed with cell viability assay.
Tox21 Assay Protocol Summary:
The PGC/ERR cells were dispensed at 2,000 cells/5 ul/well in 1536-well white plates using a Multidrop dispenser. After the assay plates were incubated at a 37 C/5% CO2 incubator for 6 hours, 23 nL of compounds dissolved in DMSO, positive and negative controls or DMSO only was transferred to the assay plate by a pin tool. The plates were incubated at 37 C for 17.5 hours. 1 ul/well of CellTiter-Fluor reagent was added into the assay plates using a Flying Reagent Dispenser. After 30-minute incubation at 37 C/5% CO2, the fluorescence intensity in the plates was measured using a ViewLux plate reader.
Potency is read from the fitted curve at half-maximal effect.

Structure (SMILES) | Potency | viability change, negative = cytotoxic
O=C(N[C@H](CO)[C@H](O)c1ccc([N+](=O)[O-])cc1)C(Cl)Cl | inactive | 
C=CC(=O)OCCOC1C2CCC1C1CC=CC12 (stereo not given) |  | -0.314% [at 19 µM] (inactive)
O=C1c2ccccc2C(=O)c2c(Cl)cccc21 | inactive | 
COc1cc(C(C)C)ccc1C |  | -28.8% [at 19 µM] (inactive)
COc1cccc(-c2ccc(/C=C\CN3CCCCCC3)cc2Cl)c1 | 54.2 µM (active) | 
Nc1cc([N+](=O)[O-])cc(Cl)c1O | inactive | 
CN(C[C@@H](CC[N+]12CCC(C3CCCCC3)(CC1)CC2)c1ccc(Cl)c(Cl)c1)C(=O)c1cc(C(F)(F)F)cc(C(F)(F)F)c1 | 30.6 µM (active) | 
Cc1ccc(Cl)c(N)c1Cl | inactive | 
CCC(=O)OC/C=C(\C)CCC=C(C)C | inactive | 
O=C(c1ccccc1)c1ccc(Cl)cc1 | inactive | 
Brc1cc(Br)cc(Br)c1 | inactive | 
SC1CCCCC1 | inactive | 
C=C1CC[C@H]2O[C@]2(C)CC[C@@H]2[C@@H]1CC2(C)C | inactive | 
CCOc1nc(F)cc2nc(S(=O)(=O)Nc3c(Cl)cccc3C(=O)OC)nn12 | inactive | 
NC(=O)C1CO1 (stereo not given) | inactive | 
Cc1cc(Br)ccc1NC(=O)CCl | 15.4 µM (active) | 
Cc1cccc(C)c1C | inactive | 
CCCCCN=C(N)N/N=C/c1c[nH]c2ccc(OC)cc12 | 21.1 µM (active) | 
CCCOC(=O)c1ccc(O)cc1 | inactive | 
CO[Si](OC)(c1ccccc1)c1ccccc1 | inactive | 

Structure (SMILES) | Potency | viability change, negative = cytotoxic
O=C(O)CN(CCCN(CC(=O)O)CC(=O)O)CC(=O)O |  | -3.45% [at 19 µM] (inactive)
Nc1ccc2c(S(=O)(=O)O)cccc2c1S(=O)(=O)O | inactive | 
C=Cc1ccc(O)c(OC)c1 | inactive | 
CCC(C)(C)c1ccc(CC(C)CN2C[C@@H](C)O[C@@H](C)C2)cc1 (stereo not given in full) | inactive | 
Cc1ccc2n[nH]nc2c1 | inactive | 
CN1CC[C@H](c2c(O)cc(O)c3c(=O)cc(-c4ccccc4Cl)oc23)[C@H](O)C1 | inactive | 
S=C1NC=NC2N=CNC12 (stereo not given) | inactive | 
CCCCCCCCCCCCS(=O)(=O)Cl |  | 3.05% [at 19 µM] (inactive)
CCSCC | inactive | 
Oc1ccc(Cl)cc1C1CCCC1 | inactive | 
O=C(O)C[C@H](O)C[C@H](O)/C=C/c1c(C2CC2)nc2ccccc2c1-c1ccc(F)cc1 |  | -0.117% [at 19 µM] (inactive)
O=C1CCC(=O)N1 | inactive | 
C=CC(C)(C)O | inactive | 
O=[N+]([O-])c1ccc(O)c2ncccc12 | 10.6 µM (active) | 
Cc1ccc(C=O)cc1 | inactive | 
Nc1ccc(F)c([N+](=O)[O-])c1 | inactive | 
O=C(Nc1ccccc1)c1cc(Cl)ccc1O | 17.2 µM (active) | 
O=c1cc[nH]cc1 | inactive | 
CCCCCCCCCCCC(=O)Cl | inactive | 
O=C1OC(=O)c2cc(-c3ccc4c(c3)C(=O)OC4=O)ccc21 | inactive | 
